Assay outcomes deposited in PubChem BioAssay by several laboratories.
Shown is part of a subset that was picked to be rich in hits.
AMPAR-TARP mod: modulates AMPAR-stargazin complexes; AID 1259245; calls only at 30 µM; O88602+P19491; HEK293 GluA2+stargazin, membrane potential dye (FDSS), glutamate EC50; hits were called plate by plate, in both directions; 3.5% of 40,000 active;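 active means any of four per-well response measures lying three or more SD from its plate-wide compound average, in either direction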
Target sequence (O88602 whole entry, looked up): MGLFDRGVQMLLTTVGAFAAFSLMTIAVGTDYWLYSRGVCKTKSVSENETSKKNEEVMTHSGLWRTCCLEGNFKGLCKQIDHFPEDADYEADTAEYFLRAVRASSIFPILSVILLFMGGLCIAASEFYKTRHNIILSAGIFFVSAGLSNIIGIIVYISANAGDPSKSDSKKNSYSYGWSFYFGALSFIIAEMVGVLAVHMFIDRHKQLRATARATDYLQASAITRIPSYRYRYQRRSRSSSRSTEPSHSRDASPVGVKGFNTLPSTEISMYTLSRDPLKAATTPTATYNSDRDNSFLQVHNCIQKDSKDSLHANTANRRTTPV
Target sequence (P19491 whole entry, looked up): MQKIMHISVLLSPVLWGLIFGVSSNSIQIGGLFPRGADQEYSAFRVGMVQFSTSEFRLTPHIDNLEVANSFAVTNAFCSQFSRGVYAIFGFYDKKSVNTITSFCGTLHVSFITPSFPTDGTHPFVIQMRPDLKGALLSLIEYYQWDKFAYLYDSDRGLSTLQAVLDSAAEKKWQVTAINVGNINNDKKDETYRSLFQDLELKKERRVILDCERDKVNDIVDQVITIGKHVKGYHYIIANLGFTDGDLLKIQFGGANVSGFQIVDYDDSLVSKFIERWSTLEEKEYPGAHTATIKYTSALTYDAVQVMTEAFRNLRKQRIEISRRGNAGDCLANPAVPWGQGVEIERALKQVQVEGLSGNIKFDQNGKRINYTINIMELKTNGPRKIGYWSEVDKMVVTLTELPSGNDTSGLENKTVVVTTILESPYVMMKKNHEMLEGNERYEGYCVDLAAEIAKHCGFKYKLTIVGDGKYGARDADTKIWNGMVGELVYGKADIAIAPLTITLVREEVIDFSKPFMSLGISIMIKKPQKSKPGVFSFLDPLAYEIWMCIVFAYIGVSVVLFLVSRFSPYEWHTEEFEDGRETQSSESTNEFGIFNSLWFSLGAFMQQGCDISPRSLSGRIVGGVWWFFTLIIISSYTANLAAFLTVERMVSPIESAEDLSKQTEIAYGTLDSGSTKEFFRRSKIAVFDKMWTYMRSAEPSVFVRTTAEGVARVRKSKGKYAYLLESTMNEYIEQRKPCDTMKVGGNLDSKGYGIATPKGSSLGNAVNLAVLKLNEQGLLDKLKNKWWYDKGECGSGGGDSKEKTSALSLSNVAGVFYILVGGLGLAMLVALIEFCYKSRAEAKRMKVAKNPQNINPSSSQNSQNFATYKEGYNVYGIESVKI
GIRK2 act: Activators of human GIRK2-containing channels. 34,000 tested, under 10 active. activation (% efficacy), % for hits at 37.5 µM. P48051. HEK293 GIRK2/NPY4 cells, thallium flux fluorescence;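 active means primary screen hit, no activity in plain HEK293 cells, and in GIRK2-only cells above 5% efficacy rising with concentration; inactive means the rest, including fluorescent compounds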;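 further: efficacy is normalized control-subtracted fluorescence 15 s after thallium addition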
Each line names hits and unclear results; the compound was inactive in the other large screens.

Cc1ccc(Nc2ccc(NC(=O)c3snnc3C)cc2)nn1	none
CC(C)S(=O)(=O)c1ccc(CC(=O)N2CCC(c3cccs3)CC2)cc1	none
O=C(Cn1c2c(c(=O)n(C3CCCCC3)c1=O)CCC2)N1CCOCC1	none
O=c1nc(SCc2ccc([N+](=O)[O-])cc2)c2c(n1CC1CCCO1)CCC2 (stereo unspecified)	none
COC(=O)Cc1c(C)c2ccc(OCC(=O)c3ccc(F)cc3)cc2oc1=O	AMPAR-TARP mod active (no result: GIRK2 act)
CCC(=O)Nc1nnc(-c2ccc3c(c2)CCCC3)o1	none
COc1ccc(-c2nnc3ccc(OCCNC(=O)Nc4ccc(Cl)cc4)nn23)cc1	none
O=S(=O)(Cc1ccc(Cl)cc1)NCC(c1ccco1)N1CCOCC1 (stereo unspecified)	AMPAR-TARP mod active
c1coc(CNc2nc(N3CCCCC3)nc3ccccc23)c1	AMPAR-TARP mod active (no result: GIRK2 act)
CCOCCCNS(=O)(=O)c1cc(Cl)c(C)cc1OC	AMPAR-TARP mod active (no result: GIRK2 act)
O=C(O)CCN1CCN(Cc2ccccc2)CC1	none
Cc1cc(N(C)C)nc(NCCNS(=O)(=O)c2ccc(C(F)(F)F)cc2)n1	none
CCCCOC(=O)CCc1nc2ccccc2[nH]c1=O	none (no result: GIRK2 act)
O=S(=O)(NCC#CCN1CCc2ccccc2C1)c1ccc2ccccc2c1	none
COC(=O)CSc1ccnc2c1c(=O)n(C)c(=O)n2C	AMPAR-TARP mod active
CC(c1ccccc1)n1c(N2CCCCCC2)nc2c1c(=O)n(C)c(=O)n2C (stereo unspecified)	AMPAR-TARP mod active
c1cnc(OC2CCNCC2)nc1	none
O=C1/C(=C/c2ccc(Cl)c(Cl)c2)Oc2cc(O)ccc21	none (no result: GIRK2 act)
O=C(NCc1cccs1)NCC(O)c1ccc(C(F)(F)F)cc1 (stereo unspecified)	none (no result: GIRK2 act)
Cn1c(O)c(N=Nc2nc3c(c(=O)n(Cc4ccccc4)c(=O)n3C)n2C)c(=O)n(C)c1=O	AMPAR-TARP mod active (no result: GIRK2 act)
CC(C)(C)NC(=O)NCCC1CCCCN1S(=O)(=O)c1ccccc1 (stereo unspecified)	AMPAR-TARP mod active (no result: GIRK2 act)
COc1ccc(CNC(=O)C(=O)NCCC2CCCCN2S(=O)(=O)c2ccccc2)cc1 (stereo unspecified)	none (no result: GIRK2 act)
O=C(c1ccc(S(=O)(=O)NCc2ccco2)o1)N1CCc2ccccc21	none
Cc1cc(N(C)C)nc(NCCNC(=O)Nc2ccc(C)c(C)c2)n1	none
CC(C)C(=O)N1CCCc2ccc(NC(=O)C(=O)NCc3ccccc3)cc21	none
O=C(/C=C/c1cccs1)NCC1CCN(C(=O)c2cc3ccccc3o2)CC1	AMPAR-TARP mod active
CCOc1cn(-c2ccc(F)cc2)nc1C(=O)NC1CCCCC1C (stereo unspecified)	AMPAR-TARP mod active
O=C(Cc1cc(-c2ccc3c(c2)OCO3)on1)NCc1cccs1	none
COc1ccc([N+](=O)[O-])cc1NC(=O)c1ccccc1NS(=O)(=O)c1ccccc1	none
COc1cccc(CCNC(=O)CC2CCCCN2S(=O)(=O)c2ccc(Cl)cc2)c1 (stereo unspecified)	AMPAR-TARP mod active (no result: GIRK2 act)
O=C(NCC1(O)CCOCC1)C(=O)Nc1ccc2c(c1)OCCO2	none
COC(=O)c1ccc(C(=O)NCC(c2ccccc2Cl)N(C)C)cc1 (stereo unspecified)	none
CCN(CC)C(=O)Cn1cc(C(=O)C(=O)N2CCN(Cc3ccccc3)CC2)c2ccccc21	none (no result: GIRK2 act)
CC(C)n1c(=O)c2nscc2n(CC(=O)Nc2ccc3c(c2)OCCO3)c1=O	none
CCSc1ccccc1C(=O)NC1CNC(=O)C1 (stereo unspecified)	none (no result: GIRK2 act)
CC(C)n1c(=O)c2nscc2n(CC(=O)Nc2ccc(Br)cc2)c1=O	AMPAR-TARP mod active
O=C(Nc1ncc([N+](=O)[O-])s1)c1ccc(=O)n(Cc2cccc(Cl)c2)c1	none
Cc1ccc(C)c(CN2C(=O)N(c3cc(C)ccc3C)C3CS(=O)(=O)CC32)c1 (stereo unspecified)	AMPAR-TARP mod active (no result: GIRK2 act)
CCc1ccccc1NC(=O)Cn1c(=O)n(C2CC2)c(=O)c2nscc21	AMPAR-TARP mod active
COc1ccc(C(=O)Nc2nnc(-c3cc(C)n(C)n3)o2)cc1OC	AMPAR-TARP mod active
CC1Cc2cc(-c3cc(CC(=O)NCc4cc(-c5cccs5)on4)no3)ccc2O1 (stereo unspecified)	none
C1CCc2nnc(Cc3nnc4n3CCCCC4)n2CC1	none
COc1cc(/C=C2\Oc3cc(OC(=O)c4c(OC)cccc4OC)ccc3C2=O)cc(OC)c1OC	none (no result: GIRK2 act)
COc1ccc(S(=O)(=O)c2c(C)cc(C)n(CC(=O)NCc3ccccc3)c2=O)cc1	none
COc1ccc(-c2nnc3ccc(OCCNC(=O)c4cccs4)nn23)cc1OC	none
O=C(Nc1nc2c(s1)CSc1ccccc1-2)c1cc2ccccc2o1	AMPAR-TARP mod active (no result: GIRK2 act)
O=C1NC(=O)C2(CCN(C(=O)c3ccco3)CC2)N1	none
Cc1ccc(-c2ccc(=O)n(CCCNC(=O)COc3ccc(Cl)cc3)n2)cc1	none
COC(=O)c1ccccc1NC(=O)Cn1cc(-c2ccccc2)c(N2CCOCC2)n1	AMPAR-TARP mod active
Cc1cccc(-n2nc3c(c2NC(=O)C(=O)NCc2ccco2)CS(=O)(=O)C3)c1	none
CCOC(=O)NCc1nc2ccccc2n1Cc1ccccc1F	AMPAR-TARP mod active
COc1ccc(/C=C2\Oc3cc(O)ccc3C2=O)cc1OC	AMPAR-TARP mod active (no result: GIRK2 act)
Cc1c(Cl)ccc2sc(N(CCN3CCOCC3)C(=O)c3ccco3)nc12	none (no result: GIRK2 act)
COc1cccc2sc(N(Cc3cccnc3)C(=O)c3cc(C)nn3C)nc12	none
CSCCn1c(=NC(=O)c2cc(C)no2)sc2ccccc21	none
CCOC(=O)N1CCN(C(=O)CSc2ccnc3c2c(=O)n(C)c(=O)n3C)CC1	AMPAR-TARP mod active (no result: GIRK2 act)
N#C/C(=C\c1ccc(O)cc1)c1nc2ccccc2s1	none (no result: GIRK2 act)
O=C(Nc1c2c(nn1-c1ccc(Cl)cc1)CSC2)C(=O)N1CCCC1	none
CCS(=O)(=O)NCC1CCN(Cc2ccccc2SC)CC1	none
Cc1nc(C)c(C(=O)N2CCN(c3ccc4nnc(-c5ccco5)n4n3)CC2)s1	none
COCC(C)(O)CNC(=O)C1CC(=O)N(c2ccc(C)c(C)c2)C1 (stereo unspecified)	none
Cc1nc2ccccn2c1C(=O)NCC(O)(c1ccco1)C1CC1 (stereo unspecified)	none
CN(C)C(CNC(=O)c1ccccc1Cl)c1cccc2ccccc12 (stereo unspecified)	none (no result: GIRK2 act)
Cc1cc(C(=O)Nc2sc3c(c2C#N)CCN(Cc2ccccc2)C3)on1	none (no result: AMPAR-TARP mod)
Cc1ccc(-n2nnc(C(=O)OCc3nc(-c4ccccc4C)oc3C)c2C)cc1	AMPAR-TARP mod active (no result: GIRK2 act)
Cc1cc(C(=O)Nc2cccc3c2C(=O)NC3=O)on1	AMPAR-TARP mod active
CC(C)Cc1cnc2c(c1SCC(=O)N(C(C)C)C(C)C)c(=O)n(C)c(=O)n2C	AMPAR-TARP mod active (no result: GIRK2 act)
CCc1cc(CC)n(-c2nc3c(c(=O)n(Cc4ccccc4)c(=O)n3C)n2CCOC)n1	AMPAR-TARP mod active (no result: GIRK2 act)
CC1CC(C)CN(C(=O)c2cc3cccnc3n(Cc3ccccc3)c2=O)C1 (stereo unspecified)	none
O=C(Nc1ccc(S(=O)(=O)Nc2nccs2)cc1)c1nc(-c2cnccn2)no1	AMPAR-TARP mod active
CC(=O)N1CCN(c2oc(-c3ccccc3C)nc2S(=O)(=O)c2ccc(C)cc2)CC1	AMPAR-TARP mod active
